Gli-Sufu block: Gli-Sufu pathway antagonism | Sufu-KO-LIGHT fibroblasts, Gli luciferase reporter luminescence | inhibition, % at 5 µM | actives 0.74% (n = 340,000);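 active means inhibition above about 55%, limit read from the data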
SRC3 inh: human NCOA3 inhibition. HEK293 GAL4-SRC3 luciferase reporter, luminescence. inhibition, % at 3.6 µM. actives 0.17% (n = 360,000);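 active means inhibition above a per-campaign cutoff, the mean of all compounds plus 3 SD, cut at about 60% in these data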;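 further: higher means less SRC3-driven luciferase light from the GAL4 reporter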
LRH-1 inv ag: NR5A2 inverse agonism in reporter assay | inhibition, % at 3.6 µM | actives 0.13% (n = 360,000) | HEK293T StAR-luciferase reporter, LRH-1 transfected, 24 h | O00482 | AID 602396;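 active means inhibition above the mean inhibition of all tested compounds plus 3 SD, cut at about 73% in these data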
NCOA1 inh: inhibitors of human steroid receptor coactivator 1 (SRC1). inhibition, % at 3.6 µM. actives 0.12% (n = 360,000). Q15788. HEK293 GAL4-SRC1 luciferase reporter, luminescence;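 active means inhibition above the campaign mean plus 3 SD, with each screening campaign given its own cutoff, cut at about 60% in these data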
NCOA2 inhibitor: human SRC2 (NCOA2) inhibition. Q15596. HEK293 GAL4-SRC2 luciferase reporter, luminescence. inhibition, % at 9 µM. actives 0.17% (n = 370,000). AID 651957;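 active means inhibition above the mean inhibition of all tested compounds plus 3 SD, set per campaign, cut at about 52% in these data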
NR2F2 inh: NR2F2 (human) inhibition, primary screen | HEK293T NGFI-A luciferase reporter, luminescence | P24468 | actives 0.7% (n = 370,000) | inhibition, % at 8.6 µM;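 active means inhibition above a per-plate cutoff, mean inhibition of test wells between control levels plus 3 SD, cut at about 38% in these data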;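 further: cells cotransfected with COUP-TFII expression vector driving the NGFI-A reporter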
Target sequence (P24468 whole entry, looked up): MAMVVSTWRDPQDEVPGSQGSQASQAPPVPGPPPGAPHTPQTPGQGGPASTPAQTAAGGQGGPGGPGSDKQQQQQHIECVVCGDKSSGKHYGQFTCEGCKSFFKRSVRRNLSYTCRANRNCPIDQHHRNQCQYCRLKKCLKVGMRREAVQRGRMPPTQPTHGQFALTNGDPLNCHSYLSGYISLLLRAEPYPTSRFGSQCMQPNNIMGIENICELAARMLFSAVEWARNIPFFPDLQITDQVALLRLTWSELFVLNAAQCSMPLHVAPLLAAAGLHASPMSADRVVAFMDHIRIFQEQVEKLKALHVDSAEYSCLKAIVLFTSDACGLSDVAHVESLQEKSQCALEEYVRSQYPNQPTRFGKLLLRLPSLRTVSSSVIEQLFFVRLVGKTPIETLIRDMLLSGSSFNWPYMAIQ
VP16 Luc counter: VP16 inhibition counter-screen for COUP-TFII; shares compounds with NR2F2 inh; HEK293 Gal4-VP16 luciferase reporter, luminescence; inhibition, % at 8.5 µM; actives 25% (n = 2,500); in the data active means inhibition above about 13%
NR2F2 inh conf: confirmation of human COUP-TFII (NR2F2) inhibitors. shares compounds with NR2F2 inh. HEK293 NGFI-A luciferase reporter, luminescence. inhibition, % at 8.5 µM. actives 45% (n = 2,500). AID 687008;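 active means mean inhibition over three repeats above a set limit taken from the earlier primary screen, cut at about 38% in these data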
Numbers stand for hits; n = inactive; x = no result given. Shown are actives, neighbours in structure and some others; about 1.3% of the full set was active somewhere.

SMILES | Gli-Sufu block | SRC3 inh | LRH-1 inv ag | NCOA1 inh | NCOA2 inhibitor | NR2F2 inh | VP16 Luc counter | NR2F2 inh conf
Cc1ccc(/C=N/Nc2nncc(-c3ccccc3)n2)o1 | n | n | n | n | n | n | x | x
CN1CCCN(S(=O)(=O)c2ccc3c(c2)CCC(=O)N3)CC1 | x | x | x | x | n | n | x | x
O=C(Nc1ccncc1)c1ccc(Cl)c(S(=O)(=O)N2CCc3ccccc32)c1 | n | n | n | n | n | 73 | n | 60
Cc1ccc(OCC(=O)c2cc(C)n(Cc3cccs3)c2C)c([N+](=O)[O-])n1 | n | n | n | n | 66 | 61 | n | n
O=C(Nc1ccc(F)cc1)c1ccc(CN2CCc3ccccc3C2)cc1 | n | n | n | n | n | 45.3 | n | n
CCCCn1c2c(c(=N)c3c1CCC3)CCC2 | n | n | n | n | n | 47 | n | 39
Cc1c(C(=O)N2CCC(C)CC2)oc2ccc3c(c12)C(O)CC1(CCCCC1)O3 (stereo not drawn) | n | n | n | n | n | 38 | n | n
COC(=O)[C@]12C[C@H](CC(=O)N3CCOCC3)C(=O)N(CCC3=CCCCC3)C1=C[C@H](COCc1ccccc1)O[C@@H]2C | x | x | x | x | n | n | x | x
Cc1cc(C)c2nc(NNC(=O)c3ccc(S(=O)(=O)N4CCc5ccccc5C4)cc3)sc2c1 | n | n | n | n | n | n | x | x
CC1=C(C(=O)NC2CCCc3c2cnn3-c2ccc(F)cc2F)OCCO1 (stereo not drawn) | n | n | n | n | n | 47.1 | n | n
Nc1nc(N)c2cc([N+](=O)[O-])ccc2n1 | n | n | n | n | n | n | x | x
CC1(C)Oc2cc3oc(-c4cc(O)cc(O)c4)cc3cc2CC1O (stereo not drawn) | n | n | n | n | n | 41 | n | n
COc1ccccc1CNc1ncc(-c2ccc(F)cc2)n1C | n | n | n | n | n | n | x | x
COC(=O)C1=C(C)N(C)C(=NCc2ccccc2)NC1c1ccccc1 (stereo not drawn) | x | x | x | x | n | n | x | x
CCCNC(=O)c1ccc(N2CCC3(CC2)CC(c2cccc(Br)c2)=NO3)c([N+](=O)[O-])c1 | n | n | n | n | n | 54 | n | n
COc1cccc(CN(C)C(=O)c2ccc(OCC(=O)Nc3cccc(C(F)(F)F)c3)c(OC)c2)c1 | n | n | n | n | n | 77 | n | 76
O=C(Nc1ccc2c(c1)OCO2)c1ccc(Br)c(S(=O)(=O)N2CCCC2)c1 | n | n | n | n | n | 43 | n | n
Cc1sc2ncnc(NC3CCN(Cc4ccccc4)CC3)c2c1C | 78 | n | n | n | n | 56 | n | 52
CCN(CC)S(=O)(=O)c1cc(NC(=O)C2CC(=O)N(Cc3ccccc3)C2)ccc1Cl (stereo not drawn) | n | n | n | n | n | 53 | n | n
Cc1ccc(NC(=O)COc2ccc(N(C)C(=O)C(C)(C)C)cc2)cc1S(=O)(=O)N1CCCCC1 | 68 | n | n | n | n | 74 | n | 54
COc1ccc([C@H]2CC(=O)C=C(c3ccc(Oc4ccccc4)cc3)C2)cc1OC | n | n | n | n | n | 44 | n | n
Cc1c(C(=O)O)sc2nc3n(c(=O)c12)CCCCC3 | n | n | n | n | n | n | x | x
N=c1ccn(Cc2ccc(Cl)cc2)cc1 | n | n | n | n | n | n | x | x
CCOc1ncccc1C(=O)Nc1ccc(S(=O)(=O)NC2=NCCCCC2)cc1 | n | n | n | n | n | n | x | x
Cc1ccc(S(=O)(=O)N2CCc3ccccc3CC2)cc1 | n | n | n | n | n | 66 | n | 50
SMILES | Gli-Sufu block | SRC3 inh | LRH-1 inv ag | NCOA1 inh | NCOA2 inhibitor | NR2F2 inh | VP16 Luc counter | NR2F2 inh conf
COCc1cc(CN2CCCC2)c(O)c2ncccc12 | n | n | n | n | n | n | x | x
CCCCCCCCN1C(=O)[C@@H](CC(=O)N2CCSCC2)C[C@@]2(C(=O)OC)C1=C[C@H](C(C)(C)C)O[C@@H]2C | x | x | x | x | n | n | x | x
O=C(Nc1ccncc1)c1ccc(Cl)c(S(=O)(=O)N2CCCCC2)c1 | n | n | n | n | n | 61 | n | 40
CC(=O)c1cc(-c2ccccc2)n(CC(=O)NCc2ccc(F)cc2)c1C | x | x | x | x | n | n | x | x
Cc1ccc(C(=O)Sc2cccccc2=O)cc1 | 75 | 75 | n | n | 94 | 49 | 89 | 92
C=CCn1c(-c2ccc(S(=O)(=O)N3CCOCC3)cc2)csc1=Nc1ccccc1 | n | n | n | n | n | n | x | x
CCc1ccc(C=NN2CCN(Cc3ccc(C)cc3C)CC2)cc1 | x | x | x | x | n | n | x | x
Cc1ccc(S(=O)(=O)N(C)c2ccc(OCC(=O)Nc3nc4ccccc4s3)cc2)cc1 | n | n | n | n | n | 39 | n | n
Nc1nc(F)nc2c1ncn2[C@@H]1O[C@H](CO)[C@@H](O)[C@H]1O | 71 | 92 | 102 | 88 | 69 | 82 | 55 | 65
O=S1(=O)N[C@H](Cc2ccccc2)COc2cc(N3CCOCC3)ccc21 | x | x | x | x | n | n | x | x
COc1ccc(S(=O)(=O)N2CCOCC2)cc1NC(=O)CCNC(=O)c1ccc(Cl)cc1 | n | n | n | n | n | n | x | x
CCNc1nc(-c2sc(NC(=O)C(C)(C)C)nc2C)c(-n2cc(-c3ccccc3)nn2)s1 | x | x | n | x | n | 66 | n | 41
O=C(N[C@H](Cc1ccccc1)C(=O)O)[C@H]1O[C@@H](n2ccc(=O)[nH]c2=O)[C@H](O)[C@@H]1O | x | x | x | x | n | n | x | x
Cc1cc(C)c(/C=N/NC(=O)c2nnn(-c3nonc3N)c2CN2CCC(C)CC2)c(C)c1 | n | n | n | n | n | n | x | x
Cc1ccc(C(=O)NNC(=O)CCCN2C(=O)/C(=C/c3ccccc3Cl)SC2=S)cc1 | n | n | n | n | 63 | 47 | 32 | n
CCOC(=O)SC1=N/C(=C\c2ccc(N(C)C)cc2)C(=O)S1 | n | n | n | n | n | n | x | x
COC1=C[C@H](C(=O)NCc2ccc(OC)cc2)C(C)C(c2ccccc2)CC1=O (stereo partly drawn) | x | x | x | x | n | n | x | x
CCc1ccc(CN(C)C(=O)c2cc(COc3c(F)cccc3F)on2)cc1 | n | n | n | n | n | n | x | x
CN(C(=O)c1cccc(NC(=O)Cc2ccc(NC(=O)C3CCCN(C(=O)CCc4ccccc4)C3)cc2)c1)C1CCCC1 (stereo not drawn) | n | n | n | n | n | 58 | n | 51
CCc1ccc(-c2nc(CN3CCC(C(=O)N4CCN(c5ccccc5)CC4)CC3)c(C)o2)cc1 | n | n | n | n | n | 42 | n | n
Cc1cccc(Nc2ncnc3ccc(Br)cc23)c1 | n | n | n | n | n | 45 | n | n
Cc1ccc(S(=O)(=O)N(C)c2cccc3c2S(=O)(=O)N([C@H](C)c2ccccc2)C[C@@H](COCc2ccccc2)O3)cc1 | x | x | x | x | n | n | x | x

Compound activity (PubChem BioAssay)
